This is part of a sample that, as a whole, favours compounds with a hit. Of some 83,000 tested, about 20% had one in any assay.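 Note: values are percent growth. 100 is the growth of untreated cells, values between 100 and 0 indicate rising inhibition; between -100 and 0 indicates cell death.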 The source made the active and inactive calls. The calls were made as follows: active = growth percent below 10; inactive = the rest.
Each compound was assayed on MDA-MB-468 breast (assay: NCI-60 one-dose screen, 48 h (100 = growth as untreated, 0 = no growth, -100 = all killed)). Settings: 10 µM unless noted.

| Structure (SMILES) | growth |
| --- | --- |
| CC[C@@](C)(NC(=O)C(C)(C)NC(=O)[C@@H](NC(=O)[C@@H]1CCCN1C(=O)C(C)(C)NC(=O)[C@H](CC(C)C)NC(=O)CNC(=O)C(C)(C)NC(=O)[C@@H](NC(=O)C(C)(C)NC(=O)[C@H](CCC(N)=O)NC(=O)[C@H](C)NC(=O)C(C)(C)NC(=O)[C@H](C)NC(=O)C(C)(C)NC(=O)[C@@H]1CCCN1C(=O)C(C)(C)NC(C)=O)C(C)C)C(C)C)C(=O)N[C@@H](CCC(N)=O)C(=O)N[C@@H](CCC(N)=O)C(=O)N[C@H](CO)Cc1ccccc1 | -3.95% [4.25 µM] (active) |
| Brc1ccc(Nc2nc3ccccc3nc2Nc2ccc(Br)cc2)cc1 | -48.6% (active) |
| Cc1ccc(-c2nn(-c3ccccc3)cc2C=C2C(=O)ON=C2C(C)C)cc1 | 94% (inactive) |
| C=CCNCCN1C(=O)c2ccc3c4c(ccc(c24)C1=O)C(=O)N(CCNCC=C)C3=O | -89.1% (active) |
| CC(=O)c1nc2ccccc2n1CCn1cc(CC(N)C(=O)O)c2ccccc21 (stereo not given) | 118% (inactive) |
| COc1ccc(Nc2ncnc3c2sc2nc(C)cc(C)c23)cc1 | 95.1% (inactive) |
| O=C1Nc2cc(Cl)ccc2/C1=C\c1c(-c2ccc(F)cc2)nc2ccccn12 | -7.93% (active) |
| COc1ccc(C(=O)C2=CC(=O)C(=O)C2)cc1OC | 108% (inactive) |
| Fc1ccc2nc(-c3nc(-c4ccccc4)n4ccccc34)[nH]c2c1 | -68.1% (active) |
| O=C(/C=C/c1ccccc1Br)c1cccc(OCCCCOc2cccc(C(=O)/C=C/c3ccccc3Br)c2)c1 | 95.4% (inactive) |
| Nc1ccc(C2=NN(c3ccccc3)C(c3ccc(Cl)cc3)C2)cc1 (stereo not given) | 62.6% (inactive) |
| Cc1c(CC(=O)OCCO)cc(-c2ccc(Cl)cc2)n1-c1ccccc1 | 89.1% (inactive) |
| Cc1ccc(S(=O)(=O)/C(=C\c2ccc(Cl)cc2)C(=O)c2ccccc2)cc1 | 105% (inactive) |
| O=c1nc(Nc2ccc([N+](=O)[O-])cc2O)sc2ccccc12 | 34.3% (inactive) |
| O=C1/C(=C/c2ccc([N+](=O)[O-])s2)Oc2cc(Cl)ccc21 | -17.8% (active) |
| NC(N)=Nc1ccc(Oc2cccc(Oc3ccc(Cl)c(C(F)(F)F)c3)c2)cn1 | -79.3% (active) |
| Clc1ccc(-n2ncc3c(NCCCN4CCOCC4)ncnc32)cc1 | 74.4% (inactive) |
| CN1CCN(C2=Nc3ccccc3Oc3ccc(Cl)cc32)CC1 | 100% (inactive) |
| COc1cc(/C=C/C(=O)/C=C/c2cc3ccc(Cl)cc3n(Cc3ccccc3)c2=O)ccc1O | -42.8% (active) |
| CN(C)C1CCN(C(=O)c2ccc(NC(=O)Nc3ccc(-c4nc(N5CCOCC5)nc(N5CCOCC5)n4)cc3)cc2)CC1 | -49.1% [2.5 µM] (active) |

| Structure (SMILES) | growth |
| --- | --- |
| COC(=O)C1NC(=S)N(c2ccc(Cl)cc2)C1/C=C/c1ccccc1 (stereo not given) | 108% (inactive) |
| CNC(=O)c1cc(Oc2ccc(NC(=O)Nc3ccc(Cl)c(OC(F)(F)F)c3)c(F)c2)ccn1 | 14.7% (inactive) |
| CN(C)C(=S)Sc1ccc([N+](=O)[O-])cc1[N+](=O)[O-] | -78.7% (active) |
| OCCS | 100% (inactive) |
| CS(=O)(=O)c1ccc(-c2nc3ccccc3n2CC(=O)N/N=C/c2ccccc2)cc1 | 112% (inactive) |
| COc1cc(CNc2oc(-c3ccccc3)c(-c3ccccc3)c2C#N)cc(CN2CCN(C)CC2)c1O | 57.4% (inactive) |
| N#Cc1cnn(-c2nc3c(Cl)cccc3s2)c1N | 85.3% (inactive) |
| COc1ccc(Cn2c(C(N)=O)cc3c2-c2nc(N)ncc2CCC3)cc1 | 82.1% (inactive) |
| CN(C)CCCC(C#N)c1ccccc1 (stereo not given) | 108% (inactive) |
| O=C(/C=C/c1ccccc1)c1cccc(OCCCOc2cccc(C(=O)/C=C/c3ccccc3)c2)c1 | 93.9% (inactive) |
| O=[N+]([O-])c1cc2ncccc2c2ncccc12 | 89% (inactive) |
| CCOC(=O)c1sc2ncnc(Nc3ccc(NC(=O)Nc4ccc(Cl)cc4)cc3)c2c1C | 68.9% (inactive) |
| CS(=O)(=O)N1CCN(Cc2cc3nc(-c4cccc5[nH]ncc45)nc(N4CCOCC4)c3s2)CC1 | -19.6% (active) |
| CS(=O)(=O)c1ccc(C(=O)N/N=C/c2ccc3c(c2)OCO3)cc1 | 109% (inactive) |
| O=C(C(=O)N1CCOCC1)c1ccc(OC2OC(CO)C(O)C(O)C2O)cc1 (stereo not given) | 105% (inactive) |
| O=C(Nc1ccccc1)Nc1ccc2cc3ccc(NC(=O)Nc4ccccc4)cc3nc2c1 | -57.8% (active) |
| O=C(Nc1cc(Cl)cc(Cl)c1)Nc1ccc2oc(=O)ccc2c1 | 15.7% (inactive) |
| CC(C)=NOC(C)C(=O)O (stereo not given) | 106% (inactive) |
| Oc1c(I)cc(I)cc1CNCCN(Cc1ccccn1)Cc1ccccn1 | -61.2% (active) |
| COc1ccc(S(=O)(=O)NCCNc2nccc(-c3c(-c4cccc([N+](=O)[O-])c4)nc4sccn34)n2)cc1 | 69.7% (inactive) |
